The values below come from article PMC7862700, “An all-to-all approach to the identification of sequence-specific readers for epigenetic DNA modifications on cytosine”.

Common to all, as to experiment: DAPPL (digital affinity profiling via proximity ligation, sequencing); 10 mM Tris-HCl pH 7.5, 50 mM NaCl, 1 mM DTT, 4% glycerol, room temperature, 30 min; GST-TFs on glutathione beads, 16-mer random dsDNA library, 0.1% formaldehyde crosslink after washing; high values mean tight binding
What all share (settings): protein: recombinant; tags: N-terminal GST; dsDNA, one strand shown

For one assay, the target named is T1, ERF (Homo sapiens, UniProt P50548 1-548).
T1 sequence: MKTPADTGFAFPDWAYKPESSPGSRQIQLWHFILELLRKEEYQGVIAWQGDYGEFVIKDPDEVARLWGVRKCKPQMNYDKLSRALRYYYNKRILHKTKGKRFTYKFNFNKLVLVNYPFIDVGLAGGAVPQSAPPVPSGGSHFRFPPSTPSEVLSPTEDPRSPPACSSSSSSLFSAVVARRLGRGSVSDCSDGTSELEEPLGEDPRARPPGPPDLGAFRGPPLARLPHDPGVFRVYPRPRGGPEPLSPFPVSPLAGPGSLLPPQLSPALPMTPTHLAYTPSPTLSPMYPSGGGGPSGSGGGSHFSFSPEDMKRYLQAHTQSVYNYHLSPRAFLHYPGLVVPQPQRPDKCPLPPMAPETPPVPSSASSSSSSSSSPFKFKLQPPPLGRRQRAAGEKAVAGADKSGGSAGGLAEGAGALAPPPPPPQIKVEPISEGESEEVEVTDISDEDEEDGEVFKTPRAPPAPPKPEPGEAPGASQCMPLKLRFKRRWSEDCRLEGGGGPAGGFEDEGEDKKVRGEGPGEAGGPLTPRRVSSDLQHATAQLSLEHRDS
Summed up:
(§1)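 Human transcription factors carrying a GST fusion were produced in yeast, bound to glutathione beads, tagged with DNA barcodes and pooled together with a tag-only sample. Each pool was held with 200 nmole of a random double-stranded 16-mer DNA library in Tris/NaCl/DTT/glycerol buffer for 30 min at room temperature, then washed, crosslinked in 0.1% formaldehyde, proximity-ligated with BsaI/T4 ligase (1 h, 37 °C), PCR-amplified and sequenced on an Illumina NextSeq500. Binding signal is the read frequency of each hexamer for a given factor divided by its frequency in the tag-only sample.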

The target in the next assay is T2, ETV3L (Homo sapiens, UniProt Q6ZN32 1-361).
T2 sequence: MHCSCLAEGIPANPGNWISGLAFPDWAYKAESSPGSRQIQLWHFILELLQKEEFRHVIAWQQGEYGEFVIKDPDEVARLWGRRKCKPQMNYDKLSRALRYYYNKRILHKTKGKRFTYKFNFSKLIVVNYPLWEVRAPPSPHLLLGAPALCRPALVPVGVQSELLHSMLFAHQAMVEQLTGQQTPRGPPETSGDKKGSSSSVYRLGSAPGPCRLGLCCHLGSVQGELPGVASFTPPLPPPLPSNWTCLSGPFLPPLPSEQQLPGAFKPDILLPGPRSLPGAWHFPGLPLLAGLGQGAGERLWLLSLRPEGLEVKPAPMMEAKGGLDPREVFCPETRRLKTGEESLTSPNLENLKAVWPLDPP
The procedure, abridged: as §1

Another assay concerns the target T3, ETS2 (Homo sapiens, UniProt P15036 1-469).
T3 sequence: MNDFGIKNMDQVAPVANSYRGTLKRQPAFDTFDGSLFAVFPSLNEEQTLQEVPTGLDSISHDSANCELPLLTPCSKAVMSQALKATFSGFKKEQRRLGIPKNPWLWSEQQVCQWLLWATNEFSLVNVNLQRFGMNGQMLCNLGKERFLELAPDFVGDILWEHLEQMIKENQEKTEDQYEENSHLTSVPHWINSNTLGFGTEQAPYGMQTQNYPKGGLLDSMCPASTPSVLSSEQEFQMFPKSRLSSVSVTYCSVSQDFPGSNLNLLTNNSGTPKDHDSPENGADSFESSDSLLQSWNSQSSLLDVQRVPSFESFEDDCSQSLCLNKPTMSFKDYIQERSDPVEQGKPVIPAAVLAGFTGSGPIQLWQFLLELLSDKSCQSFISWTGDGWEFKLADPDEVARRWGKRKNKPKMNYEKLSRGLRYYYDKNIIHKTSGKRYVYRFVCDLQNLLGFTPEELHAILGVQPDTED
Summed up:
as §1

The target in the next assay is T4, SPDEF (Homo sapiens, UniProt O95238 1-335).
T4 sequence: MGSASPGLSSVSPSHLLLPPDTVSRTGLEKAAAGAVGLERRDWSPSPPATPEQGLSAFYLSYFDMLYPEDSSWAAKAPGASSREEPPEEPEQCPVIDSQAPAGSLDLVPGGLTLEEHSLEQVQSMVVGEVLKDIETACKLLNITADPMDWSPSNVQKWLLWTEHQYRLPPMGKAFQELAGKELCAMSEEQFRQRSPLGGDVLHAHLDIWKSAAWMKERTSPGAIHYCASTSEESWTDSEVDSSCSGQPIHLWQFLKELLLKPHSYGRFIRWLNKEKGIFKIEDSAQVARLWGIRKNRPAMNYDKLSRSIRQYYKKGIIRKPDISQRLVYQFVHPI
The procedure, abridged:
as §1

The target of a further assay is T5, ETV7 (Homo sapiens, UniProt Q9Y603 1-341).
T5 sequence: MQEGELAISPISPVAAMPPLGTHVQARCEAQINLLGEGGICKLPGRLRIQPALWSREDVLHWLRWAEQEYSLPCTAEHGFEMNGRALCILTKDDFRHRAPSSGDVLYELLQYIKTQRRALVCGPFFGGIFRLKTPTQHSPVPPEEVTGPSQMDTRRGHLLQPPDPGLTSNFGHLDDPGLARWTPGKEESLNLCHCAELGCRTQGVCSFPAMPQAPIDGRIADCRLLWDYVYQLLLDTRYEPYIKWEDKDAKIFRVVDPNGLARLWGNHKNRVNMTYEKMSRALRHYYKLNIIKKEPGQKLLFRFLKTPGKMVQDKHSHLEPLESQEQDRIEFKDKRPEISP
The procedure, abridged: as §1

For the next assay, the target named is T6, ELF5 (Homo sapiens, UniProt Q9UKW6-2 1-255).
T6 sequence: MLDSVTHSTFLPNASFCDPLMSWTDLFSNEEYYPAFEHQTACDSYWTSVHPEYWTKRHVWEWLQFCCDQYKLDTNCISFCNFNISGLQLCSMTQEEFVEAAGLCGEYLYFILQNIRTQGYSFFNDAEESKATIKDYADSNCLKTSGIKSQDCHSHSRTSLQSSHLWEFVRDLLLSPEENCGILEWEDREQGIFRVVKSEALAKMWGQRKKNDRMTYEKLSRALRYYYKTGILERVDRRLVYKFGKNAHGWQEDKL
Summed up:
as §1

The target in another assay is T7, ETV3 (Homo sapiens, UniProt P41162-2 1-143).
T7 sequence: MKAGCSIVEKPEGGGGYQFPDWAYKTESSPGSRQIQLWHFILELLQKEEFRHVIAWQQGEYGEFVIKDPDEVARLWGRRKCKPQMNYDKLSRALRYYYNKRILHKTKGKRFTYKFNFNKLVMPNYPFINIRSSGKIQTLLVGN
Summed up: as §1

A further assay deals with ETV6 (Homo sapiens, UniProt P41212 1-452). The procedure, abridged:
as §1

ETV6, sequence (P41212 whole entry): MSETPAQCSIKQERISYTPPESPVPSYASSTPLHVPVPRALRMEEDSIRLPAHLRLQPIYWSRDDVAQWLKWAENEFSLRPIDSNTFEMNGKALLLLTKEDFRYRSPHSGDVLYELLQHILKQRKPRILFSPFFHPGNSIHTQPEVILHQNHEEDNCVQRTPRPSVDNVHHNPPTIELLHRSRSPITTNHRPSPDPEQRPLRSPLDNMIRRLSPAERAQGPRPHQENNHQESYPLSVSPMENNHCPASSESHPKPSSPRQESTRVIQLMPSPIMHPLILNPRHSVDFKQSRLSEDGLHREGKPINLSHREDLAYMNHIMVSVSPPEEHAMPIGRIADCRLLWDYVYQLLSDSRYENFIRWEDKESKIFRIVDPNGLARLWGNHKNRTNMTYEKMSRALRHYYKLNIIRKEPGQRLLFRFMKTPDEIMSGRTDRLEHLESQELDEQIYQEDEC

In the case of TAGTTA, the binding signal is 1.18 fold enrichment (6-mer frequency, TF over GST control) with ERF; 1.1 fold enrichment (6-mer frequency, TF over GST control) with ETV3L; 1.12 fold enrichment (6-mer frequency, TF over GST control) in the assay with ETS2; 1.06 fold enrichment (6-mer frequency, TF over GST control) in the assay with SPDEF; 1.1 fold enrichment (6-mer frequency, TF over GST control) with ETV7; 1.06 fold enrichment (6-mer frequency, TF over GST control) in the assay with ELF5. Further, the binding signal was 1.12 fold enrichment (6-mer frequency, TF over GST control) with ETV3 and 1.16 fold enrichment (6-mer frequency, TF over GST control) in the assay with ETV6.
Regarding TTAATA, the binding signal in the assay with ERF was 1.24 fold enrichment (6-mer frequency, TF over GST control); with ETV3L it was 1.28 fold enrichment (6-mer frequency, TF over GST control); with ETS2 it was 1.21 fold enrichment (6-mer frequency, TF over GST control); in the assay with SPDEF, 1.14 fold enrichment (6-mer frequency, TF over GST control); with ETV7, 1.23 fold enrichment (6-mer frequency, TF over GST control); in the assay with ELF5, 1.12 fold enrichment (6-mer frequency, TF over GST control). In addition, the binding signal with ETV3 is 1.09 fold enrichment (6-mer frequency, TF over GST control); with ETV6, 1.15 fold enrichment (6-mer frequency, TF over GST control).
With CCCTTC, the binding signal with ERF is 1.25 fold enrichment (6-mer frequency, TF over GST control); with ETV3L, 1.44 fold enrichment (6-mer frequency, TF over GST control); in the assay with ETS2 it was 1.37 fold enrichment (6-mer frequency, TF over GST control); in the assay with SPDEF, 1.38 fold enrichment (6-mer frequency, TF over GST control); with ETV7, 1.43 fold enrichment (6-mer frequency, TF over GST control); with ELF5, 1.62 fold enrichment (6-mer frequency, TF over GST control). For the same sequence, the binding signal is 1.34 fold enrichment (6-mer frequency, TF over GST control) with ETV3 and 1.5 fold enrichment (6-mer frequency, TF over GST control) with ETV6.
As for TTCAGC, the binding signal with ERF is 1.14 fold enrichment (6-mer frequency, TF over GST control); with ETV3L, 1.21 fold enrichment (6-mer frequency, TF over GST control); with ETS2, 1.27 fold enrichment (6-mer frequency, TF over GST control); with SPDEF, 1.12 fold enrichment (6-mer frequency, TF over GST control); with ETV7, 1.27 fold enrichment (6-mer frequency, TF over GST control); in the assay with ELF5, 1.16 fold enrichment (6-mer frequency, TF over GST control). For the same sequence, the binding signal is 1.32 fold enrichment (6-mer frequency, TF over GST control) in the assay with ETV3 and 1.2 fold enrichment (6-mer frequency, TF over GST control) with ETV6.
Regarding CTGTTA, the binding signal was 1.28 fold enrichment (6-mer frequency, TF over GST control) with ERF; 1.23 fold enrichment (6-mer frequency, TF over GST control) with ETV3L; 1.26 fold enrichment (6-mer frequency, TF over GST control) with ETS2; 1.32 fold enrichment (6-mer frequency, TF over GST control) in the assay with SPDEF; 1.12 fold enrichment (6-mer frequency, TF over GST control) with ETV7; 1.37 fold enrichment (6-mer frequency, TF over GST control) with ELF5. Moreover, the binding signal is 1.31 fold enrichment (6-mer frequency, TF over GST control) with ETV3 and 1.26 fold enrichment (6-mer frequency, TF over GST control) with ETV6.
For CCGCAT, the binding signal with ERF was 1.46 fold enrichment (6-mer frequency, TF over GST control); with ETV3L, 1.6 fold enrichment (6-mer frequency, TF over GST control); in the assay with ETS2 it was 1.56 fold enrichment (6-mer frequency, TF over GST control); with SPDEF it was 1.64 fold enrichment (6-mer frequency, TF over GST control); with ETV7, 1.44 fold enrichment (6-mer frequency, TF over GST control); in the assay with ELF5 it was 1.75 fold enrichment (6-mer frequency, TF over GST control). For the same sequence, the binding signal with ETV3 was 1.57 fold enrichment (6-mer frequency, TF over GST control); with ETV6 it was 1.59 fold enrichment (6-mer frequency, TF over GST control).
For TATTGG, the binding signal with ERF was 1.2 fold enrichment (6-mer frequency, TF over GST control); with ETV3L it was 1.18 fold enrichment (6-mer frequency, TF over GST control); in the assay with ETS2 it was 1.23 fold enrichment (6-mer frequency, TF over GST control); with SPDEF, 1.23 fold enrichment (6-mer frequency, TF over GST control); in the assay with ETV7, 1.19 fold enrichment (6-mer frequency, TF over GST control); with ELF5, 1.1 fold enrichment (6-mer frequency, TF over GST control). Moreover, the binding signal with ETV3 is 1.17 fold enrichment (6-mer frequency, TF over GST control); in the assay with ETV6, 1.21 fold enrichment (6-mer frequency, TF over GST control).
